Reference: PubChem BioAssay AID1159580 (chemical genetic matrix, 2015)
Out of some 5,500 compounds screened, about 2,000 (36%) were called active. Roughly 18% stayed inconclusive and do not appear here. No stated cut-off is given here; in the data, active means normalized growth mostly below about 0.91 (no sharp cut-off); inconclusive means no clear call, values can overlap the other calls; inactive means mostly above about 0.92. The list shows a part of the results.

Test: chemical genetic growth profiling, strain panel (AID 1159580);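 further: tested at 20 µM; growth read once vehicle control cultures reached saturation at 30 °C; 1 = growth at the plate median or of vehicle wells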
Details: growth OD
[1] = S. cerevisiae deletion strains, locus YAL013W, strain DEP1, stronger effect = lower value
[2] = S. cerevisiae deletion strains, locus YGR078C, strain PAC10, stronger effect = lower value
[3] = S. cerevisiae deletion strains, locus YJR075W, strain HOC1, stronger effect = lower value
[4] = S. cerevisiae deletion strains, locus YMR307W, strain GAS1, stronger effect = lower value
[5] = S. cerevisiae deletion strains, locus YNL322C, strain KRE1, stronger effect = lower value
[6] = S. cerevisiae deletion strains, locus YPL055C, strain LGE1, stronger effect = lower value
[7] = S. cerevisiae deletion strains, locus YBR229C, strain ROT2, stronger effect = lower value
[8] = S. cerevisiae deletion strains, locus YDL101C, strain DUN1, stronger effect = lower value
[9] = S. cerevisiae deletion strains, locus YDR150W, strain NUM1, stronger effect = lower value
[10] = S. cerevisiae deletion strains, locus YEL061C, strain CIN8, stronger effect = lower value
[11] = S. cerevisiae deletion strains, locus YHR030C, strain SLT2, stronger effect = lower value
[12] = S. cerevisiae deletion strains, locus YHR087W, strain rtc3, stronger effect = lower value
[13] = S. cerevisiae deletion strains, locus YJR043C, strain POL32, stronger effect = lower value
[14] = S. cerevisiae deletion strains, locus YLR039C, strain RIC1, stronger effect = lower value
[15] = S. cerevisiae deletion strains, locus YLR058C, strain SHM2 (second series), stronger effect = lower value
[16] = S. cerevisiae deletion strains, locus YLR085C, strain ARP6, stronger effect = lower value
[17] = S. cerevisiae deletion strains, locus YLR262C, strain YPT6, stronger effect = lower value
[18] = S. cerevisiae deletion strains, locus YML094W, strain GIM5, stronger effect = lower value
[19] = S. cerevisiae deletion strains, locus YMR219W, strain ESC1, stronger effect = lower value
[20] = S. cerevisiae deletion strains, locus YMR263W, strain SAP30, stronger effect = lower value
[21] = S. cerevisiae deletion strains, locus YNL153C, strain GIM3, stronger effect = lower value
[22] = S. cerevisiae deletion strains, locus YNL298W, strain CLA4 (second series), stronger effect = lower value
[23] = S. cerevisiae deletion strains, locus YNR030W, strain Alg12, stronger effect = lower value
[24] = S. cerevisiae deletion strains, locus YPL241C, strain CIN2, stronger effect = lower value
[25] = S. cerevisiae deletion strains, locus YPR135W, strain CTF4, stronger effect = lower value

Measured: normalized growth

CCNC(=O)C1OC(n2cnc3c(NCc4ccccc4)ncnc32)C(O)C1O (stereo not given)
inactive: [1] 0.989 | S. cerevisiae deletion strains, locus YAL040C, strain CLN3, stronger effect = lower value 0.987 | S. cerevisiae deletion strains, locus YCL061C, strain MRC1 (second series), stronger effect = lower value 1.01 | S. cerevisiae deletion strains, locus YDR363W, strain ESC2, stronger effect = lower value 0.958 | S. cerevisiae deletion strains, locus YER002W, strain NOP16, stronger effect = lower value 1.01 | [2] 0.979 | [3] 1 | [4] 1 | S. cerevisiae deletion strains, locus YNL128W, strain TEP1, stronger effect = lower value 0.959 | S. cerevisiae deletion strains, locus YNL175C, strain NOP13, stronger effect = lower value 0.967 | S. cerevisiae deletion strains, locus YNL197C, strain WHI3, stronger effect = lower value 0.95 | S. cerevisiae deletion strains, locus YNL224C, strain SQS1, stronger effect = lower value 0.984 | [5] 0.99 | S. cerevisiae deletion strains, locus YOR083W, strain WHI5 (second series), stronger effect = lower value 0.956 | [6] 1

Cc1noc(C)c1NC(N)=O
inactive: [1] 0.994 | [7] 0.989 | [8] 0.974 | [9] 0.979 | [10] 0.981 | [2] 0.983 | S. cerevisiae deletion strains, locus YGR229C, strain SMI1, stronger effect = lower value 1.03 | [11] 1.04 | [12] 0.968 | S. cerevisiae deletion strains, locus YJL187C, strain SWE1, stronger effect = lower value 0.998 | [13] 0.995 | [3] 1.04 | S. cerevisiae deletion strains, locus YKL190W, strain CNB1, stronger effect = lower value 1.01 | [14] 0.97 | [15] 0.992 | [16] 1.01 | [17] 0.997 | [18] 0.952 | [19] 0.993 | [20] 1.03 | [4] 1.21 | [21] 0.999 | [22] 0.978 | [5] 0.987 | [23] 0.987 | S. cerevisiae deletion strains, locus YOL006C, strain TOP1, stronger effect = lower value 1.04 | [6] 0.975 | [24] 0.986 | [25] 0.898

Cc1noc(N)c1C(N)=S
active: [24] 1.17 [resistant]
inactive: [1] 0.986 | [7] 1 | [8] 1.02 | S. cerevisiae deletion strains, locus YDL134C, strain PPH21, stronger effect = lower value 0.993 | [9] 1 | [10] 1 | [2] 1.02 | [11] 1.05 | [12] 1 | [13] 1.01 | [3] 1.05 | [14] 1.05 | [15] 1 | [16] 1.17 | [17] 1.01 | [18] 0.99 | [19] 1.01 | [20] 1 | [21] 1.01 | [22] 1.03 | [5] 0.998 | [23] 0.995 | [6] 1.01 | [25] 0.982 | S. cerevisiae strains, strain wild type, stronger effect = lower value 0.986
